Assay outcomes from PubChem.
Gal4-VP16 FLuc: inhibits Gal4-VP16 luciferase reporter, ROR gamma counter-screen; Drosophila S2 Gal4-VP16 UAS-luciferase, luminescence, 20 h; Potency, µM (highest dose often 53.6 µM), inactives show top-dose activity, negative = inhibition, actives largely listed as inhibitors; 310,000 tested, 3.5% active;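 note: Gal4-VP16 expression switched on by copper sulfate through the metallothionein promoter; potency is the fitted concentration of half-maximal effect; % is set by controls: 0 for no effect and ±100 for the full control effect; nearly all actives have a fitted effect of over 50% in size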
TRPV1 PAM: human TRPV1 potentiation. AID 540277. Q8NER1. TRPV1-expressing cells, Fluo-8 calcium influx, capsaicin EC20 potentiation. potentiation, % at 8.33 µM. 320,000 tested, 0.02% active; in the data active = potentiation above about 80%; inconclusive = between about 30% and that limit; note: 0% is about no effect
Target sequence (Q8NER1 whole entry, looked up): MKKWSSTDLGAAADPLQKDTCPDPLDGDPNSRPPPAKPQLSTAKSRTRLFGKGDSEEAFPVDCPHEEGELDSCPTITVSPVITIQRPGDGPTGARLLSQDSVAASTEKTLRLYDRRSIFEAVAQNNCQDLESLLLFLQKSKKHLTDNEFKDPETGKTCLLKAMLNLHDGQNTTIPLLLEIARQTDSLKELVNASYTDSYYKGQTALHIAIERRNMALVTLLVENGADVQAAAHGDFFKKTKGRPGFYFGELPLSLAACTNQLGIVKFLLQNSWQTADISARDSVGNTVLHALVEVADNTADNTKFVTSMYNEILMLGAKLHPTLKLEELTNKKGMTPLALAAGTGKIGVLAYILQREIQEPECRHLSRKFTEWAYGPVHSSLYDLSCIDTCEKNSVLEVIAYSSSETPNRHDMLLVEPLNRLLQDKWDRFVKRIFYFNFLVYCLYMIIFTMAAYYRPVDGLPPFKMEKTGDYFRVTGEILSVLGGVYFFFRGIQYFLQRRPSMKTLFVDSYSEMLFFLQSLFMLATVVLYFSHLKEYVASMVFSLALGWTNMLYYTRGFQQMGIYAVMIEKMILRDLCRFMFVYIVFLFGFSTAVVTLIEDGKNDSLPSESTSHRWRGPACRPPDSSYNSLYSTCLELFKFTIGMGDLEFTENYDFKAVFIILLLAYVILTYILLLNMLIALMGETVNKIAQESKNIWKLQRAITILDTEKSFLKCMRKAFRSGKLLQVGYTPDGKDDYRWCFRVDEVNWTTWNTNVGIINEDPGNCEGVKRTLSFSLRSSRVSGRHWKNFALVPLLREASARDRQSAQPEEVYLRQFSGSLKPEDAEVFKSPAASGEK
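TRPV1-expressing cells were cultured overnight at 35.5C and loaded with Fluo-8 calcium dye for 40 to 90 min at room temperature. After a 10 s baseline, compound was added and calcium influx was read kinetically for 3 min (ex 480/em 520 nm).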
uPA surface inh: inhibitors of cell surface uPA generation; cell surface uPA generation assay, qHTS; AID 540303; Potency, µM (doses to about 38.3 µM), without a hit: at the top dose activity change, negative = inhibition, hits mostly inhibitors; 330,000 tested, 0.31% active; active = well fitted inhibition curve with a large enough effect; inconclusive = small, poorly fitted or top-dose-only effect; inactive = no such curve, though single readings can be large or run the other way; tested in mouse RAW 264.7 cells; note: potency is the fitted concentration of half-maximal effect; % is set by controls: 0 for no effect and ±100 for the full control effect; nearly all actives have a fitted effect of over 55% in size
TRPV1 ag: activates the human vanilloid receptor TRPV1. Q8NER1. TRPV1-expressing cells, Fluo-8 calcium influx, agonist mode. activation, % at 8.33 µM. 320,000 tested, 0.19% active. AID 540275; in the data active = activation above about 80%; inconclusive = between about 30% and that limit; note: 0% is about no effect
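Fluo-8 calcium influx in TRPV1-expressing cells, kinetic read (ex 480/em 520 nm). Compound added and read 3 min for agonist activity, followed by capsaicin at EC20 final and 2 min further read for enhancement.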
RORgamma inh: inhibitors of mouse ROR gamma transcriptional activity | AID 2551 | 310,000 tested, 5.4% active | Drosophila S2 Gal4-RORgamma UAS-luciferase reporter, 20 h | Potency, µM (series often up to 53.6 µM), inactives show at the highest dose activity change, negative = inhibition, hits mostly inhibitors; note: potency is the fitted concentration of half-maximal effect; % is set by controls: 0 for no effect and ±100 for the full control effect; nearly all actives have a fitted effect of over 60% in size
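Luciferase reporter read in Schneider cells carrying Gal4-RORγ (mouse) and UAS-Photinus luciferase; cells given compound 1 h before 700 uM copper sulfate induction, then incubated 20 h at ambient temperature.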
Active calls of the source: *. A selection: hits, their analogues and other compounds. The true share with any hit is near 5.8%. Unless noted, calls come from the whole dose curve; as a rule, active = well fitted curve in the direction sought with a large enough effect; inconclusive = small, poorly fitted or top-dose-only effect, or another doubt; inactive = no such curve, though single readings can be large; an effect the other way counts as inactive or inconclusive.

What do the screens show for `C#Cc1ccc2c(c1)COc1c3ccccc3nn1-2`?
uPA surface inh: 13µM*

How did Cc1ccc(NC(=S)N(CCN(C)C)C(C)c2ccco2)cc1C (stereo unspecified) do in these assays?
Gal4-VP16 FLuc: inconclusive; TRPV1 PAM: 1; uPA surface inh: 0%; TRPV1 ag: -6; RORgamma inh: 19%

How did O=C(O)COc1ccc(/C=N/Nc2nc(Nc3ccccc3)nc(N3CCCCC3)n2)cc1 do in these assays?
Gal4-VP16 FLuc: inconclusive; TRPV1 PAM: -6; uPA surface inh: -15%; TRPV1 ag: 1; RORgamma inh: inconclusive

How did CCNC(=S)N/N=C/c1ccc(OCc2ccc(C(=O)OC)cc2)cc1 do in these assays?
Gal4-VP16 FLuc: inconclusive; TRPV1 PAM: -10; uPA surface inh: -3%; TRPV1 ag: 2; RORgamma inh: 3.2µM*

What do the screens show for `COCc1nc2ccccc2n1CCc1ccccc1`?
Gal4-VP16 FLuc: inconclusive; TRPV1 PAM: -43; uPA surface inh: -8%; TRPV1 ag: inconclusive; RORgamma inh: 11µM*

How did COc1ccc(CNC(=O)c2ccc(Cn3nc(C)cc3C)o2)cc1 do in these assays?
Gal4-VP16 FLuc: -8%; TRPV1 PAM: 24; uPA surface inh: 6%; TRPV1 ag: 8; RORgamma inh: -25%

What do the screens show for `OC(CNCCc1ccc(C(F)(F)F)cc1)COc1cccc2ccccc12` (stereo unspecified)?
Gal4-VP16 FLuc: 13µM*; TRPV1 PAM: 11; uPA surface inh: 6%; TRPV1 ag: 5; RORgamma inh: inconclusive

What do the screens show for `Cc1cnc(NC(=O)c2cc3c(s2)CCCC3)s1`?
Gal4-VP16 FLuc: 7.1µM*; TRPV1 PAM: -12; uPA surface inh: -19%; TRPV1 ag: 89*; RORgamma inh: 2µM*

Results for CCCCC/C=C\C/C=C\C/C=C\CCCCCCC(=O)NCCc1ccc(O)c(O)c1 ?
Gal4-VP16 FLuc: -11%; RORgamma inh: 1%

How did O=C1C2C3C=CC(CC3)C2C(=O)N1c1ccccc1F (stereo unspecified) do in these assays?
Gal4-VP16 FLuc: -15%; TRPV1 PAM: 3; uPA surface inh: 3%; TRPV1 ag: -1; RORgamma inh: 8%

How did Cc1nc2ccccc2cc1C(=O)N/N=C/c1cccs1 do in these assays?
Gal4-VP16 FLuc: inconclusive; TRPV1 PAM: 0; uPA surface inh: 4%; TRPV1 ag: 8; RORgamma inh: 10µM*

What do the screens show for `Cc1cc(SCC(=O)c2cccs2)n2nc(C)c(-c3ccccc3)c2n1`?
Gal4-VP16 FLuc: 5.6µM*; TRPV1 PAM: -21; uPA surface inh: 5%; TRPV1 ag: 21; RORgamma inh: 3.2µM*

What do the screens show for `Cc1csc(NC(=O)c2cc([N+](=O)[O-])cc([N+](=O)[O-])c2)n1`?
Gal4-VP16 FLuc: 2µM*; TRPV1 PAM: 11; uPA surface inh: -1%; TRPV1 ag: -2; RORgamma inh: inconclusive

Results for CC1=NN(C(=O)c2ccc(C)o2)C(O)(c2ccccc2)C1 (stereo unspecified) ?
Gal4-VP16 FLuc: 6.3µM*; TRPV1 PAM: 1; uPA surface inh: -1%; TRPV1 ag: 1; RORgamma inh: 3.2µM*

What do the screens show for `COC(=O)C1C(=O)C(C(=O)/C=C/c2ccco2)C(=O)CC1(C)C` (stereo unspecified)?
Gal4-VP16 FLuc: 29%; RORgamma inh: -17%

Results for C=CCSc1nc2ccccc2n1C(=O)/C=C/c1cc(OC)c(OC)c(OC)c1 ?
Gal4-VP16 FLuc: 5µM*; TRPV1 PAM: 5; TRPV1 ag: -5; RORgamma inh: 3.5µM*

What do the screens show for `CCCCC(CC)CNCC(CC)CCCC` (stereo unspecified)?
Gal4-VP16 FLuc: -20%; RORgamma inh: -4%

What do the screens show for `COc1ccc2oc(C(=O)OC/C(O)=C(\C#N)c3nc4ccccc4[nH]3)c(C)c2c1`?
Gal4-VP16 FLuc: -1%; TRPV1 PAM: 3; uPA surface inh: 5%; TRPV1 ag: 7; RORgamma inh: inconclusive

What do the screens show for `CC1(C)CC1C(=O)N/C(=C/CCCCSCC(N)C(=O)O)C(=O)O` (stereo unspecified)?
Gal4-VP16 FLuc: 2%; RORgamma inh: 0%

What do the screens show for `CC(=O)N1N=C(c2ccco2)CC1c1ccco1` (stereo unspecified)?
Gal4-VP16 FLuc: 1%; TRPV1 PAM: -21; uPA surface inh: -2%; TRPV1 ag: 2; RORgamma inh: inconclusive

Results for O=C(N/N=C/c1ccc(N2CCCCC2)o1)c1ccccc1[N+](=O)[O-] ?
Gal4-VP16 FLuc: 8.9µM*; TRPV1 PAM: 0; uPA surface inh: -3%; TRPV1 ag: 9; RORgamma inh: inconclusive

How did COc1ccc(/C=N/NC(=S)NCc2ccccc2)cc1OC do in these assays?
Gal4-VP16 FLuc: inconclusive; TRPV1 PAM: 10; uPA surface inh: -1%; TRPV1 ag: 0; RORgamma inh: 10µM*

How did Cc1cc(C)c2c(NC(=O)CCl)nn(C)c2n1 do in these assays?
Gal4-VP16 FLuc: inconclusive; TRPV1 PAM: 11; uPA surface inh: inconclusive; TRPV1 ag: -7; RORgamma inh: -21%

How did CC1CCN(C(=S)c2cn(Cc3ccc(F)cc3)c3ccccc23)CC1 do in these assays?
Gal4-VP16 FLuc: 11µM*; TRPV1 PAM: 17; uPA surface inh: 7%; TRPV1 ag: 4; RORgamma inh: 5µM*

How did Cc1nn(C)c(C)c1CN(Cc1nc(CCC(C)C)no1)C(C)C do in these assays?
Gal4-VP16 FLuc: 4µM*; TRPV1 PAM: 4; uPA surface inh: -7%; TRPV1 ag: 14; RORgamma inh: 7.1µM*

What do the screens show for `COc1ccc(-c2ccc(C3C4C=CCC(C)C4C(=O)N3Cc3ccccc3)c(F)c2)cc1C` (stereo unspecified)?
Gal4-VP16 FLuc: -3%; RORgamma inh: 17%

Results for CCOc1ccc(/C=N/NC(=S)Nc2c(C)cccc2C)cc1 ?
Gal4-VP16 FLuc: 2µM*; TRPV1 PAM: -3; uPA surface inh: 47%; TRPV1 ag: 2; RORgamma inh: 1µM*

Results for Cc1cc(NC(=S)NC(=O)c2ccco2)c2ccccc2n1 ?
Gal4-VP16 FLuc: 1%; TRPV1 PAM: 2; uPA surface inh: -6%; TRPV1 ag: 2; RORgamma inh: 11µM*

Results for Cc1cc(C)cc(NC(=S)NCc2cccn2C)c1 ?
Gal4-VP16 FLuc: 10µM*; TRPV1 PAM: 10; TRPV1 ag: 0; RORgamma inh: 2.8µM*

How did COc1cccc(C(=O)c2sc(NC(C)C)nc2N)c1 do in these assays?
Gal4-VP16 FLuc: 11µM*; TRPV1 PAM: inconclusive; uPA surface inh: -22%; TRPV1 ag: 1; RORgamma inh: inconclusive

How did CCCOC(=O)c1ccc(Oc2c(-c3ccc(OCC)cc3O)n[nH]c2C)cc1 do in these assays?
Gal4-VP16 FLuc: -4%; TRPV1 PAM: -24; uPA surface inh: 0%; TRPV1 ag: 18; RORgamma inh: -8%

What do the screens show for `CC(=O)C1=C(O)C(=O)N(c2ccc(Br)cc2)C1c1ccc(Br)cc1` (stereo unspecified)?
Gal4-VP16 FLuc: -3%; TRPV1 PAM: -13; uPA surface inh: 7%; TRPV1 ag: 2; RORgamma inh: -35%

Results for Cc1ccc(NC(=O)Cc2nn(C)c(=O)c3ccccc23)cc1F ?
Gal4-VP16 FLuc: 11µM*; TRPV1 PAM: 11; uPA surface inh: -10%; TRPV1 ag: -3; RORgamma inh: -19%
